# Assay outcomes from PubChem BioAssay.
# Rows were chosen to be rich in hits. Some 5.6% of all compounds tested hit in one or more screens of this group.
# Six1-Eya2 inh = inhibitors of human Six1/Eya2 interaction. 360,000 compounds, 0.56% hits. AID 651725. Q15475+O00167. activity change, % (test concentration not listed). AlphaScreen GST-Six1/His-Eya2 binding, biochemical; stronger effect = lower value; in the data active = activity change below about -65%; inconclusive = mostly about -30% to -63%
# Target sequence (O00167 whole entry, looked up): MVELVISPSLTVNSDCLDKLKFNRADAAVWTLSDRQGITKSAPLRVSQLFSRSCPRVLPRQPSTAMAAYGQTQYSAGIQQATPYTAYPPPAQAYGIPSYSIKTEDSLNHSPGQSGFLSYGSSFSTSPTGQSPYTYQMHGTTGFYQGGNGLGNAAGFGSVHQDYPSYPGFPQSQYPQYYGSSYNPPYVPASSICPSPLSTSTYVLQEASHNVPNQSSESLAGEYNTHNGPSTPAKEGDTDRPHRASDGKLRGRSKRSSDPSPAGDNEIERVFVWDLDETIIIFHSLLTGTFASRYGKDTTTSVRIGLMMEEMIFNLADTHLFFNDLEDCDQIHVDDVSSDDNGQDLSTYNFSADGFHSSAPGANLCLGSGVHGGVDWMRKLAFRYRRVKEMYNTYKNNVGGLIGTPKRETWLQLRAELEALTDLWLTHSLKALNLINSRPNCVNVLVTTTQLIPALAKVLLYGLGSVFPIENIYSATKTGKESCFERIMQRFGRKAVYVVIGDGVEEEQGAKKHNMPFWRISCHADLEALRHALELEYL
# Target sequence (Q15475 whole entry, looked up): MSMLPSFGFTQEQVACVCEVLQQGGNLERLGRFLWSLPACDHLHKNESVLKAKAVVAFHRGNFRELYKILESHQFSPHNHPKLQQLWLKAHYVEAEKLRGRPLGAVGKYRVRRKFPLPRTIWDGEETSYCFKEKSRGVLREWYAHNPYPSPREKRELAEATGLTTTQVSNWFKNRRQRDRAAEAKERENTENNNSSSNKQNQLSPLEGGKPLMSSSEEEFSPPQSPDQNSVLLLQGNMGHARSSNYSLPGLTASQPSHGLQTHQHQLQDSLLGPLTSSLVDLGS
#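 GST-Six1 + His-Eya2 (5X stock: 250/500 nM); Tris pH 8.0, 300 mM NaCl, 0.05% BSA, 0.02% Tween 20; GSH donor/Ni acceptor beads; 1 h 37 °C dark; AlphaScreen readout.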
# Gal4-VP16 FLuc = Gal4-VP16 reporter inhibition counter-screen; Drosophila S2 Gal4-VP16 UAS-luciferase, luminescence, 20 h; Potency, µM (top dose mostly 53.6 µM), without a hit: at the top dose activity, negative = inhibition, most hits filed as inhibitors; 310,000 compounds, 3.5% hits; AID 2546;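 also: Gal4-VP16 expression switched on by copper sulfate through the metallothionein promoter; potency is read from the fitted curve at half-maximal effect; nearly all actives have a fitted effect of over 50% in size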
# RORg inh = ROR gamma (mouse) transcription inhibition; Drosophila S2 Gal4-RORgamma UAS-luciferase reporter, 20 h; Potency, µM (highest dose often 53.6 µM), for the others: at the top dose activity change, negative = inhibition, usual class: inhibitors; 310,000 compounds, 5.4% hits; also: potency is read from the fitted curve at half-maximal effect; nearly all actives have a fitted effect of over 60% in size
#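 Schneider cells (Drosophila), stable Gal4 DBD–ROR gamma + UAS-luc; 1 hr cmpd preincubation; Cu2+ induction 700 uM final; 20 hr ambient; luminescence.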
# CtBP-E1A blk = blocks the CtBP interaction with E1A. activity change, % (concentration not given with the values). AlphaScreen GST-E1A/His-CtBP binding, 1536-well; stronger effect = lower value. 340,000 compounds, 0.49% hits; in the data active = activity change below about -65%; inconclusive = mostly about -30% to -63%
#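 Homogeneous bead-based format: GST-tagged E1A captured on glutathione donor beads, His-tagged CtBP on nickel acceptor beads; compounds precede bead addition by 2 h at 37 °C.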
# PKM2 act = activators of human pyruvate kinase M2; P14618; purified PKM2, Kinase-Glo ATP luminescence, activation; response scale: 0% is enzyme alone, no compound; Potency, µM (doses to about 57.5 µM), without a hit: at the top dose activation, actives largely listed as activators; AID 1631; 260,000 compounds, 0.34% hits; also: potency is read from the fitted curve at half-maximal effect; nearly all actives have a fitted effect of over 55% in size
#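 Kinase-Glo luminescence reports ATP generated from ADP (0.1 mM) and PEP (0.5 mM) by purified hPK-M2 after 1 h at room temperature, pH 7.2 imidazole buffer; intermediate enzyme activity allows detecting inhibitors and activators.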
# * hit, by the source's call; ? = inconclusive; . = no result given; [ ] = another dose, or the depositor's remark. Unless noted, calls follow the shape of the dose curve; as a rule, active = well fitted curve in the direction sought with a large enough effect; inconclusive = small, poorly fitted or top-dose-only effect, or another doubt; inactive = no such curve, though single readings can be large; an effect the other way counts as inactive or inconclusive. % is scaled to controls: 0 for no effect and ±100 for the full control effect.
SMILES,Six1-Eya2 inh,Gal4-VP16 FLuc,RORg inh,CtBP-E1A blk,PKM2 act
Cc1ccc(NC(=S)Nc2ccc3[nH]c(=O)[nH]c3c2)cc1C,-3,?,11µM*,-7,1%
Cc1ccc(NC(=O)C2CCN(S(=O)(=O)c3c(C)noc3/C=C/c3ccco3)CC2)nc1,-8,-2%,6%,-10,4%
CCc1ccc(NC(=S)N(CCN2CCOCC2)Cc2ccccc2F)cc1,7,?,14µM*,-1,7%
S=C(NCc1ccccn1)Nc1ccc(Cl)cc1,0,?,7.9µM*,-11,1%
Cc1nc2ccc3nc(NC(=O)c4ccc5c(c4)OCCO5)sc3c2s1,31,-2%,-37%,16,-3%
COc1ccccc1-c1nnc(SC(C)C(=O)O)n1-c1ccccc1 (stereo not drawn),3,-1%,-6%,.,-1%
Cc1cccc(CS(=O)(=O)c2ncc(Cl)c(C(=O)Nc3c(C)cccc3C)n2)c1,-9,8.9µM*,?,-13,.
NC(=S)N/N=C/c1ccc(-c2cc(Cl)ccc2Cl)o1,-20,2.8µM*,1.3µM*,?,17%
Cc1ccc(/C=N/N(C)S(=O)(=O)c2ccc(C)cc2)cc1,5,18µM*,16%,2,.
O=C(N/N=C/C(Cl)=C\c1ccccc1)c1cnccn1,?,18%,19%,-85*,-2%
COc1cccc(Oc2ccc(C(F)(F)F)cc2NC(=O)CCc2nc3ccccc3c(=O)[nH]2)c1,-6,30%,28%,-2,0%
COc1ncc2nc(-c3cn(C)c4ccccc34)c(=O)n(CCc3ccccc3)c2n1,.,2%,-1%,.,.
O=C(NC(=S)NC1CC1)c1cccnc1,7,?,5.6µM*,3,-2%
O=C(NC(=S)NCc1cccnc1)c1ccc([N+](=O)[O-])cc1,6,?,8.9µM*,.,27%
CCC(=O)Nc1cccc(C(=O)/C=C/c2ccccc2)c1,9,?,16µM*,3,7%
COc1cc(NC(=S)NCCc2c[nH]c3ccccc23)c(OC)cc1Cl,?,3.5µM*,7.1µM*,-25,0%
Cn1cc(/C=N/NC(=O)COc2ccccc2[N+](=O)[O-])c2ccccc21,-16,13µM*,?,.,7%
O=C(Nc1ccc(F)c(Cl)c1)c1ccc2sc([C@H]3C[C@H](O)[C@@H](CO)O3)nc2c1,0,.,.,-11,.
COc1ccccc1N1CCN(C(=O)C2CCN(S(=O)(=O)c3ccccc3F)CC2)CC1,0,.,.,.,.
O=C1NC2(CCCCC2)N=C1c1ccc(F)cc1,5,10%,1%,14,-3%
COCCNC(=O)CSc1nc2ccc(N3CCOCC3)cc2c(=O)n1Cc1ccc(OC)cc1,-6,14µM*,10µM*,-16,29%
CCc1ccc(NC(=O)CSc2n[nH]c(=O)n2C2CC2)cc1,-6,.,.,16,.
COc1ccc([C@@H]2CC(=O)c3c(O)cc(O[C@@H]4O[C@H](CO[C@@H]5O[C@@H](C)[C@H](O)[C@@H](O)[C@H]5O)[C@@H](O)[C@H](O)[C@H]4O)cc3O2)cc1,.,-2%,-10%,.,.
c1c2c(cc3sc(N4CCCCC4)nc13)OCO2,-27,11µM*,10µM*,-12,-30%
CCOc1ccc(-c2nc(CSCC(=O)NCCCN3CCCC3=O)c(C)o2)cc1,0,-15%,-29%,0,.
SMILES,Six1-Eya2 inh,Gal4-VP16 FLuc,RORg inh,CtBP-E1A blk,PKM2 act
O=[N+]([O-])c1ccc(C(O)CSC(=S)N2CCCCC2)cc1 (stereo not drawn),-2,4%,?,1,.
CNC(=S)Nc1ccc([N+](=O)[O-])cc1C,5,2%,-5%,3,2%
S=C(NCCSCc1ccc(Cl)c(Cl)c1)Nc1ccccc1,-4,.,.,-1,.
CCN(CC)CCNC(=O)c1ccc2c(=O)n(C3CCCC3)c(=S)[nH]c2c1,-13,1%,-37%,-20,0%
CCOC(=O)C1CCCN(C2=C(NS(=O)(=O)c3ccc(Br)cc3)C(=O)c3ccccc3C2=O)C1 (stereo not drawn),-71*,-14%,-17%,.,.
Cc1cc(Br)ccc1NC(=O)CN(C)C(=O)c1cc([N+](=O)[O-])ccc1N1CCOCC1,6,.,.,-19,.
COc1cccc2sc(Nc3nc4ccc(NC(C)=O)cc4s3)nc12,0,-12%,14%,-7,-21%
CC(C)C(=O)NC(=S)/C=C1/N(C)c2ccccc2C1(C)C,?,4µM*,3.5µM*,-12,2%
Cc1ccccc1-c1noc(N)c1C#N,1,?,5.6µM*,5,-7%
O=C1CS/C(=C/C(=O)c2cccc(Cl)c2)N1,9,?,5.6µM*,0,17%
Cc1ccc(S(=O)(=O)CC(=O)Nc2cccc(C)n2)cc1,-6,-16%,-4%,4,.
Cc1cc(C)nc(-n2nc(C)cc2NC(=O)CNC(C)c2ccccc2)n1 (stereo not drawn),11,-27%,1.6µM*,7,0%
O=C(Nc1ccc(-c2nc3cccnc3s2)cc1)C1CCCO1 (stereo not drawn),-3,11µM*,18µM*,-10,-52%
NNc1nc(-c2ccccc2)c2cc(Cl)ccc2n1,-25,-24%,13µM*,-14,7%
CCCNC(=O)C1(C)CCCN(Cc2cccc(C#N)c2)C1 (stereo not drawn),12,.,.,1,.
Cc1ccc(C(=O)Cn2ncsc2=N)cc1,-1,19%,-32%,-1,-2%
CCOc1ccc(NC(=O)COC(=O)c2cc(C)oc2C)cc1,7,.,.,-10,.
CC[C@]12c3[nH]c4cc(-c5ccco5)ccc4c3CCN1C(=O)[C@@H](CC(=O)NC(C)(C)C)C[C@@H]2C(=O)N1CCN(C(=O)C2CC2)CC1,0,.,.,-4,.
O=C(NCCc1ccccc1F)c1cccc2cccnc12,-2,-20%,3%,-1,0%
O=C1S/C(=C/c2ccc(N3CCOCC3)o2)C(=O)N1Cc1ccc(F)cc1,7,-15%,24%,-6,2µM*
CCN(c1ccccc1)S(=O)(=O)c1ccc(NC(=O)c2nc(S(C)(=O)=O)ncc2Cl)cc1,2,3.2µM*,6.3µM*,6,.
Cc1ccc(C)c(NC(=S)Nc2ccc(S(=O)(=O)Nc3ncccn3)cc2)c1,0,?,?,-1,-2%
COc1ccc(C(=O)NC(=S)N2CCOCC2)cc1[N+](=O)[O-],5,2.8µM*,2.2µM*,6,-8%
CCn1cc([N+](=O)[O-])c(C(=O)N2N=C(c3ccc4ccccc4c3)CC2c2cc(Br)ccc2O)n1 (stereo not drawn),-21,?,38%,-9,1%
Cc1ccc(/C=N/N=C2/NC(=O)CS2)o1,4,?,13µM*,-2,.
Cc1ccc([N+](=O)[O-])cc1NC(=S)NC(=O)c1cccnc1,0,-24%,13µM*,0,-14%
CCc1nnc(NC(=O)CSc2nc(-c3ccccc3)nc3ccccc23)s1,-2,4%,-18%[10 µM],-5,-3%
COc1ccc(CN(C)C(=O)COC(=O)c2c(-c3ccccc3Cl)noc2C)cc1,18,0%,?,3,-1%
CC(C)CC(N)c1csc(Nc2ccc(C(=O)NCCO)cc2)n1 (stereo not drawn),-8,.,.,-2,.
S=c1nc(Cc2ccc(Cl)cc2)[nH]c2ccccc12,-6,11µM*,1.8µM*,-2,8%
